This is a sample that favours compounds with a hit; in the whole collection about 4% have one here.
TWEAK-Fn14 inh – blocks TWEAK-Fn14 interaction in a reporter cell assay | TWEAK-stimulated Fn14 reporter cells, luciferase luminescence, 8 h | inhibition, % at 10 µM | 2% of 360,000 active | AID 1159606; in the data active = inhibition above about 50%
Peg3 promoter – Peg3 promoter activity inhibition. HeLa PEG-Prom luciferase reporter, luminescence, overnight. inhibition, % at 20 µM. 1.7% of 360,000 active. AID 588405;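 active = inhibition of at least 50% at 20 µM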
KKLEB tox – counter-screen for CF NF-kB inhibitors: cytotoxicity | KKLEB CF airway cells viability, ATPlite luminescence, overnight; active compounds read low; cells stimulated with P. aeruginosa culture filtrate | activity change (cytotoxicity), % at 5 µM | 0.36% of 360,000 active;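 active = corrected activity change at or below -50% at 5 µM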
TROY NFkB inh – blocks TROY-dependent signaling in reporter cells; 0.98% of 360,000 active; AID 1347056; inhibition, % at 10 µM; Q293 LMP1-TROYcd NF-kB luciferase reporter, 4 h;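 active = compounds whose plate-normalised and pattern-corrected inhibition of the luciferase reporter signal at the single screening dose is 50% or more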
HIF-2a block – inhibitors of HIF-2a. 786-0 RCC cells HIF-2a reporter, luciferase luminescence, overnight. inhibition, % at 18.8 µM. 0.72% of 360,000 active;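 active = inhibition of the luminescence signal of 40% or more relative to plate controls, in a single-dose primary screen at 18.75 µM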
CF NFkB inh – inhibitors of cystic fibrosis induced NF-kB; inhibition, % at 5 µM; 0.86% of 360,000 active; KKLEB NF-kB-GFP reporter, PAF-induced, GFP fluorescence overnight;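 active = at least 50% inhibition at 5 µM, scaled per plate between neutral and stimulator controls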;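 note: PAF is a Pseudomonas aeruginosa culture filtrate used as stimulus; plate controls were PAF-stimulated DMSO wells for no effect and unstimulated DMSO wells for full effect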
* hit, by the source's call.

SMILES | TWEAK-Fn14 inh | Peg3 promoter | KKLEB tox | TROY NFkB inh | HIF-2a block | CF NFkB inh
CC(NC(=O)c1ccco1)c1nc(-c2ccc(C(C)(C)C)cc2)no1 (stereo not given) | 57* | -49 | 4 | 20 | -59 | -19
Cc1ccc(CSCC(=O)Nc2ccccc2)cc1 | -24 | -64 | -1 | -11 | -119 | 8
CC(=O)c1sc(NC(=O)C=C(C)C)nc1C | -12 | -102 | 5 | -39 | -141 | -9
O=c1[nH]c(=O)n(Cc2ccco2)c2c1C(C(F)(F)F)(C(F)(F)F)N=C(CCc1ccccc1)N2 | 15 | 55* | -39 | 14 | 29 | 7
CC(C)(C)NC(=O)COC(=O)c1c2c(nc3ccccc13)CCC2 | 61 | 40 | -1 | -16 | 14 | 14
CCOC(=O)C1CCN(S(=O)(=O)CCNC(=O)c2ccc3c(c2)OCO3)CC1 | -8 | 2 | 7 | 12 | 12 | 13
CCOC(=O)c1c(C)[nH]c(C)c1C(=O)CSc1nc2ccccc2n1CC | 2 | 13 | -6 | 9 | 7 | 6
CC1Cc2ccccc2N1C(=O)COC(=O)c1ccccc1NCCO (stereo not given) | 57* | -93 | 3 | 25 | -85 | 20
COc1cc(/C=N/NC(N)=S)cc(Br)c1OCc1ccccc1F | 64* | 5 | 32 | 12 | -2 | -17
CCN1CCN(c2nc(S(=O)(=O)c3ccc(C)cc3)c(Cl)s2)CC1 | 0 | 5 | -2 | 51* | -5 | 15
COc1cccc2c1C(=O)c1c(O)c3c(c(O)c1C2=O)C[C@@](O)(C(=O)CO)C[C@@H]3OC1CC(N)C(O)C(C)O1 (stereo not given in full) | 76* | 96* | -28 | -18 | -2 | 10
COc1cccc(-c2cc(C(=O)Nc3cccnc3)no2)c1 | 69* | -156 | -20 | -16 | -173 | 6
Cc1ccc(NC(=O)N2CCc3ccccc32)cc1C | 18 | -141 | -12 | -21 | -133 | -11
COc1ccc2c(c1)c(=O)oc1cc(OCC(=O)NCC3CCC(C(=O)O)CC3)ccc12 (stereo not given) | -34 | -10 | 8 | -17 | -34 | -13
O=C(/C=C/c1ccccc1)c1ccc2ccccc2c1 | -13 | 78* | 8 | -83 | -220 | -24
CC(CCN1CCN(CCO)CC1)c1ccccc1 (stereo not given) | 0 | 4 | -11 | 13 | 15 | -1
CC1CCc2sc(C(=O)NNS(=O)(=O)c3ccc(F)c(F)c3F)cc2C1 (stereo not given) | -5 | 0 | -29 | -7 | -23 | 30
CN(C)Cc1c(O)ccc2cc(-c3nc4ccccc4n3C)c(=O)oc12 | 56* | 10 | -2 | 21 | 21 | 20
CCOC(=O)c1ccccc1NC(=O)COc1ccccc1 | -9 | 68* | 9 | -15 | -5 | -3
c1ccc(Nc2nnc(-c3cccnc3)s2)cc1 | 51* | -181 | -6 | -6 | -123 | -12
O=S(=O)(c1ccc(Oc2ccc3oc4ccccc4c3c2)nc1)N1CCCC1 | 16 | 15 | 7 | 19 | 14 | 4
COc1ccc(S(=O)(=O)N(Cc2ccccc2)c2ccccc2C(=O)O)cc1 | 20 | 14 | 13 | 1 | 24 | 11
Cc1ccc(C(=O)NNC(=O)CCCN2C(=O)/C(=C/c3ccccc3Cl)SC2=S)cc1 | 48 | 49 | -10 | 34 | 87* | 20
CCn1nnnc1SCC(=O)Nc1nc2ccccc2s1 | 39 | -82 | 6 | -25 | -70 | 1
COc1ccc(-c2nn(-c3ccccc3)cc2/C=C/C(=O)OCC(=O)Nc2ccccc2C#N)cc1 | -43 | 48 | -70* | 15 | 18 | 67*
CC(=O)OCC(=O)[C@@]1(OC(C)=O)[C@@H](C)C[C@H]2[C@@H]3C[C@H](F)C4=CC(=O)C=C[C@]4(C)[C@@]3(F)[C@@H](O)C[C@@]21C | 4 | -5 | 31 | 8 | 24 | 77*
COc1ccc(-c2c(NC(=O)c3ccco3)oc3ccccc3c2=O)cc1OC | 7 | -3 | -2 | -1 | 5 | 22
O=C(CNC1CCCC1)Nc1ccc(N2CCCCCC2)cc1 | 4 | -1 | 13 | -2 | -6 | -16
O=c1ccc2ccccc2c2ccccc12 | 94* | 103* | 3 | 52* | 95* | 65*

Compound activity (PubChem BioAssay)
